# Screening results from PubChem.
# NPC1 prom act = activates the NPC1 promoter. Potency, µM (highest dose often 9.22 µM), without a hit: at the top dose activation, actives largely listed as activators. Huh7 NPC1 promoter luciferase reporter, 24 h. hit rate 2.4% among 320,000; further: % of control where 0% means no effect; nearly all actives have a fitted effect of over 60% in size
#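 Luminescence read-out of NPC1 promoter-driven luciferase in stably transfected Huh7 cells; compounds delivered in DMSO and left 24 h at 37C, 5% CO2, qHTS titration format.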
# FLuc modulator = counter-screen for miR-21 project: firefly luciferase inhibitors or activators | P08659 | purified FLuc, Km substrates, luminescence inhibition | Potency, µM (top dose mostly 57.5 µM), for the others: at the top dose activity change, negative = inhibition, actives largely listed as inhibitors | hit rate 6.9% among 360,000 | AID 588342;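 further: plate controls were vehicle for no effect and reference inhibitor for full effect; nearly all actives have a fitted effect of over 55% in size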
# Target sequence (P08659 whole entry, looked up): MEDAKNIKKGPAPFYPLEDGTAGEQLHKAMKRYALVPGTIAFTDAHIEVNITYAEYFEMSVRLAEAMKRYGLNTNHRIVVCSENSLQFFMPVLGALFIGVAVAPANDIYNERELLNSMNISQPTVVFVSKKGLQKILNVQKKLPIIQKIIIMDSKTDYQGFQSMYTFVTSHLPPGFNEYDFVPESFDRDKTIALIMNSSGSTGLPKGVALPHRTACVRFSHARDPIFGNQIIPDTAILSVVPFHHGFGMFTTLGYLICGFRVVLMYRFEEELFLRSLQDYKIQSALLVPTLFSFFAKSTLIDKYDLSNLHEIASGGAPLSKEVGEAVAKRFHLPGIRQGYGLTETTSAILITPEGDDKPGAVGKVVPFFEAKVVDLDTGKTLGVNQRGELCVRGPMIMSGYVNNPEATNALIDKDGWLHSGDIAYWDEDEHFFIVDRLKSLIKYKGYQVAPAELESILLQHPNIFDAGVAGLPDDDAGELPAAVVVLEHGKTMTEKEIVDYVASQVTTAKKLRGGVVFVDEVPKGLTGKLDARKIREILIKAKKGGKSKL
#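 Purified P. pyralis luciferase (10nM final) with 10uM D-luciferin and 10uM ATP (Km levels) in 50mM Tris acetate pH 7.5, 10mM Mg acetate, 0.01% Tween-20, 0.05% BSA; qHTS 6-point titration, ~60 µM downward; luminescence read.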
# ELG1 genotox = inducers of genotoxicity in HEK293T ELG1-luciferase cells. hit rate 1.3% among 330,000. HEK293T ELG1-luciferase reporter, luminescence, 16 h. Potency, µM (top dose mostly 46 µM), inactives show at the top dose activity change, positive = activation, actives largely listed as activators. AID 504466; further: % of control where 0% means no effect; nearly all actives have a fitted effect of over 60% in size
#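 Genotoxic stress is detected as increased luminescence from luciferase-tagged ELG1 in HEK293T cells, measured with ONE-Glo after a 16 hr treatment at 37 °C.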
# Rab9 promoter act = Rab9 promoter activation; Huh7 Rab9 promoter-luciferase reporter, luminescence, 24 h; Potency, µM (highest dose often 9.22 µM), for the others: at the highest dose activation, negative = inhibition, hits mostly activators; hit rate 2.8% among 320,000; AID 485297; further: % of control where 0% means no effect; nearly all actives have a fitted effect of over 60% in size
#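 Luminescence read-out: Huh7 cells stably expressing Rab9-luciferase, treated 24 h with compound at 37 °C, then lysed with luciferase reagent for 10 min at ambient before reading.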
# ELG1 DNA repair = blocks ELG1-dependent DNA repair in HEK293T cells; HEK293T ELG1-luciferase reporter, luminescence, 16 h; DNA damage induced by 5-fluorouridine; Potency, µM (titrated, usually from 46.1 µM), for inactives: at the highest dose activity change, negative = inhibition, usual class: inhibitors; hit rate 2.3% among 330,000; AID 504467; further: on the % scale 0 is the no-effect control and ±100 the full control effect; nearly all actives have a fitted effect of over 55% in size
#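 Step one: seed 2,000 cells per well. Step two: pin-transfer compound or DMSO alongside 5-fluorouridine. Step three: incubate 16 hr, 37 °C, 5% CO2. Step four: add ONE-Glo, wait 30 min, read luminescence.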
# SMN2 splice up = enhancers of SMN2 splice variant expression; HEK293 SMN2-luciferase splicing reporter, luminescence, 30-36 h; Potency, µM (titrated, usually from 46.1 µM), without a hit: top-dose activity change, positive = activation, actives largely listed as activators; hit rate 2.8% among 210,000; AID 1458; further: % of control where 0% means no effect; nearly all actives have a fitted effect of over 55% in size
#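 qHTS luciferase splicing reporter: luminescence rises when SMN2 exon 7 is included in transfected HEK293 cells. Compound exposure lasted 30-36 h at 37C, with 4.5 mM final sodium butyrate as control, followed by a ONE-Glo read.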
# An asterisk follows results filed as active; ? = inconclusive; · = no result given; [ ] = remark or other dose. Sampled rows, rich in hits. Any-hit rate of the full collection: about 9.2%. The call rests on the fitted dose curve; in most records, active means well fitted curve in the direction sought with a large enough effect; inconclusive means small, poorly fitted or top-dose-only effect, or another doubt; inactive means no such curve, though single readings can be large; an effect the other way counts as inactive or inconclusive. Potency means the concentration at half of the fitted maximal effect.
SMILES,NPC1 prom act,FLuc modulator,ELG1 genotox,Rab9 promoter act,ELG1 DNA repair,SMN2 splice up
COCC(=O)N1CCC2(CCCN(C(=O)Nc3cccc(F)c3)C2)CC1,·,·,·,·,·,-9%
CNc1nc(-c2ccc3c(c2)CCN3C(=O)c2ccccc2C)cs1,4µM*,7.6µM*,?,2.2µM*,?,22µM*
COC(=O)c1sccc1NC(=O)Nc1ccc(Cl)c(Cl)c1,-2%,?,18%,-3%,?,13µM*
CCN(C[C@H]1N[C@@](Cc2ccccc2)(C(=O)OC)[C@H]2C(=O)N(C)C(=O)[C@@H]12)C(=O)Nc1ccc(C(F)(F)F)cc1,·,·,-5%,·,11%,·
COc1cccc(NC(=O)c2cc3ccccc3cc2OC)c1,2%,9.5µM*,?,13%,?,·
Cc1sc(NC(=O)Cc2ccc3c(c2)OCO3)nc1-c1ccc2c(c1)CCN2C(=O)c1cccc(F)c1,-16%,7%,-4%,-16%,?,-54%
Cc1ccc(N2CC(NC(=O)c3cccs3)CC2=O)cc1C (stereo not drawn),·,-10%,·,·,·,·
CCCCNc1c(-c2ccc(SC(C)CC)c(OC)c2)nc2ccc(Cl)cn12 (stereo not drawn),·,·,-1%,·,-14%,·
COc1ccc(N=Cc2c(O)ccc3ccccc23)cc1,-2%,13µM*,-10%,-3%,5%,·
CCOc1ccc(-c2cc(C(=O)N3CCN(c4cccc(C)c4)C(C)C3)c3ccccc3n2)cc1 (stereo not drawn),·,2.4µM*,·,·,·,·
COC(=O)c1ccc(NC(=S)NC(=O)C2CCC2)cc1,2%,?,17%,2%,?,·
Cc1ccc(C(=O)COC(=O)c2ccc(O)cc2)cc1,?,11µM*,?,3.2µM*,?,·
Cc1ccc(OCCN2CCN(C(=O)CCC(=O)Nc3nnc(CC(C)C)s3)CC2)cc1,-23%,4%,-2%,-35%,2.6µM*,·
O=C(Nc1nc(-c2ccc(Cl)cc2)cs1)C1CCCO1 (stereo not drawn),27%,15µM*,?,?,?,25%
COc1ccc(NC(=O)c2ccc3nc(CCc4ccccc4)oc3c2)cc1,·,3%,·,·,·,·
Cc1ccc(-c2cc(C(=O)N3CCN(c4ncccn4)CC3)c3cc(Br)ccc3n2)o1,2%,4.8µM*,-5%,-3%,?,-14%
Fc1ccc(CNc2nc(-c3ccc(Cl)cc3)cc(C(F)(F)F)n2)cc1,·,-2%,·,·,·,-14%
O=C(COc1ccccc1)Nc1ccc2nc(SCCOc3ccccc3)sc2c1,·,4%,·,·,·,·
CCn1c(C)c(/C=N/Nc2nc3ccccc3s2)c2ccccc21,?,13µM*,0%,12%,-2%,-25%
Cc1cc(C(=O)COC(=O)c2ccc(NC(=O)CC#N)cc2)c(C)n1C1CC1,?,13µM*,18%,4µM*,?,·
COc1ccc2oc(C)c(C(=O)c3ccc(C)cc3)c2c1,10%,17µM*,0%,4%,28%,·
COc1cc(SC)ccc1C(=O)Nc1nccs1,0.89µM*,0.6µM*,?,0.56µM*,?,·
CC(C)(C)c1ccc(OCCC(=O)Nc2cccc(S(=O)(=O)NC3=NCCCCC3)c2)cc1,-11%,11%,-10%,-21%,?,·
COc1cccc(NC(=O)C2CCCN(c3nnc(-n4c(C)ccc4C)s3)C2)c1 (stereo not drawn),·,-3%,·,·,·,8%
Nc1cccc(-c2nc3ccc(N)cc3s2)c1,?,0.27µM*,?,?,?,13µM*
SMILES,NPC1 prom act,FLuc modulator,ELG1 genotox,Rab9 promoter act,ELG1 DNA repair,SMN2 splice up
COc1ccc(CCNC(=O)CSc2cn(CCNC(=O)c3ccccc3F)c3ccccc23)cc1OC,·,-1%,·,·,·,-16%
CC(C)NC(=O)N1CCCC2(CCN(C(=O)c3cccc(F)c3)CC2)C1,·,·,·,·,·,3%
CCN1C(=O)[C@@H]2[C@H](C1=O)[C@@H]1C(=O)Nc3ccccc3C(=O)N1[C@@H]2c1ccc(OC)cc1,-3%,2%,-1%,-7%,?,·
Nc1nc2sc3c(c2cc1C(=O)N1CCOCC1)CCCC3,8%,17µM*,3%,10%,?,4%
Cc1nnc(SCC(=O)Nc2ccc(-c3nc4ccccc4s3)cc2)s1,0.79µM*,0.27µM*,2.1µM*,0.35µM*,?,1.3µM*
Cn1c(=O)c2sccc2n2c(CCCC(=O)NC3CCCCC3)nnc12,·,-8%,·,·,·,·
CCCC(=O)Nc1ccc(NC(=O)c2ccccc2OC)cn1,9%,?,2%,10%,15%,-9%
CSC1=NC(=O)/C(=C/c2ccc(SC)cc2)S1,-1%,9.5µM*,8%,6%,?,-13%
O=C(c1cnsn1)N1CCC(CO)(Cc2cccc(F)c2)CC1,?,13µM*,?,3.2µM*,?,·
O=C(Cn1ccc2cc(S(=O)(=O)N3CCCCCC3)ccc21)NCc1cccc(Cl)c1,·,8%,·,·,·,·
Cc1cc2cc3c(cc2nc1SCC(=O)N1CCCC1)OCCO3,1%,-4%,-4%,0%,?,·
CCc1ccccc1NC(=O)C(C)n1c(=O)cc(C)c2c(C)nn(-c3ccccc3)c21 (stereo not drawn),·,-3%,·,·,·,·
O=C(NCC1CCCO1)c1cccc2c1C(=O)c1ccc(N3CCC(Cc4ccccc4)CC3)cc1S2(=O)=O (stereo not drawn),·,·,-13%,·,2.6µM*,·
Cc1ccc(NC2=C([N+](=O)[O-])CS(=O)(=O)C2)cc1,8%,13µM*,26%,13%,?,18%
CNc1c([N+](=O)[O-])cnn1-c1ccc(Cl)cc1Cl,-2%,-2%,0%,5%,11%,9%
CCC(=O)N1c2ccc(S(=O)(=O)N3CCC(C)CC3)cc2CC1C (stereo not drawn),·,-3%,·,·,·,-16%
Cc1nc(-c2ccc([N+](=O)[O-])cc2)nc2[nH]ccc(=O)c12,1.1µM*,5.4µM*,?,1.1µM*,?,·
O=C(Nc1cc(Cl)ccn1)C1CCN(S(=O)(=O)c2cccs2)CC1,-11%,-1%,-8%,-17%,8.2µM*,-83%
Cc1cccc(-n2c(CCCN3C(=O)c4ccccc4C3=O)nc3ccccc3c2=O)n1,-2%,7%,23µM*,14%,0%,0%
Cc1ccc(-c2cn(-c3ccc(Cl)cc3)c(S(=O)(=O)CC(=O)Nc3ccccc3)n2)cc1,·,?,·,·,·,3.2µM*
